The text below walks through data of the supplement of paper PMC3334620.

The full ranking holds about 33,000 sequences; the median of “E-score (-0.5 to 0.5)” is about -0.032, and the highest 2% start at about 0.36. The entries come from a sample that favours the highest values as a whole.

This assay has as its target T1, Sko1 (UniProt Q02100).
T1 sequence: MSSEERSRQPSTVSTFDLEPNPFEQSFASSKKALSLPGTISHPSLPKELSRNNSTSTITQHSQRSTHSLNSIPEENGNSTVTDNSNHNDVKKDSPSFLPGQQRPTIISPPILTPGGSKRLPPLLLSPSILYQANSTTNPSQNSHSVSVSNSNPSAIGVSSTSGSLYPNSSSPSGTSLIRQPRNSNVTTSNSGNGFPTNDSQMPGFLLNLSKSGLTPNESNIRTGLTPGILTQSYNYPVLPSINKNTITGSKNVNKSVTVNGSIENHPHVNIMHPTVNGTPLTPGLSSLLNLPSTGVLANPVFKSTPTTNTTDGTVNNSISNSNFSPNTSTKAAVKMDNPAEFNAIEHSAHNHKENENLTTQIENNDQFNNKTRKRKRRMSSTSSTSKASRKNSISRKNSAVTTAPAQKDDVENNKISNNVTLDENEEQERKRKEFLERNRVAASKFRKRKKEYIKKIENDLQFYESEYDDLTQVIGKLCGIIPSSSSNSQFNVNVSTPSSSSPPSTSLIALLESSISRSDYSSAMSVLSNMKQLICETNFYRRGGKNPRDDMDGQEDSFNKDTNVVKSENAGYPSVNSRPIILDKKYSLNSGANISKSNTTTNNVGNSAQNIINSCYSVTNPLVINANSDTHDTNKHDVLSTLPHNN
As to the kind of experiment: PBM E-score (8-mer binding enrichment) (E-score (-0.5 to 0.5)); higher = stronger / more preferred TF binding. Particulars: protein concentration: 200 nM; construct: GST-full length. Put shortly:
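Universal all-10-mer Agilent arrays, double-stranded by primer extension on fresh or once-stripped slides, were probed with about 100-200 nM GST-tagged yeast transcription factors made by PURExpress. Fluorescent anti-GST detected bound protein, and masliner normalised the scans. E-scores from the Universal PBM Analysis Suite were given to each ungapped eight-base word pooled with its reverse complement.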
Take CCGTGTAC: the “PBM E-score” value is -0.0602.
With AAACGTCG, the “PBM E-score” value stood at 0.238.
For CACAGTGC, the “PBM E-score” value stood at -0.182.
Take AACGTAGC: the “PBM E-score” value is 0.349.
Then ACGGTAGG, with -0.189.
Then AAACAGCC, with -0.17.
For the sequence CGTCGCCA, the “PBM E-score” value came out at 0.0172.
Take TAACGTCA: the “PBM E-score” value was 0.48.
With GACACGTC, the “PBM E-score” value was determined as 0.382.
Then ACGTCAGT, with 0.469.
For AGCTGATC, the “PBM E-score” value turned out to be -0.0352.
Then ATGTAATA, with 0.376; and CCAAACCG, with -0.149; and GTGATCAA, with 0.189.
For the sequence CGTCGTCA, the “PBM E-score” value is 0.362.
Regarding GACCTGGC, the “PBM E-score” value was -0.297.
The result for GCGTCAAC reads 0.302; that for CTGATCCC, -0.269.
The result for ACGTCGCC reads 0.327; that for GGTCCCAC, -0.0859.
Then CGCGTAGA, with 0.0669; and ATGATGCC, with 0.244; and CGGTCATA, with 0.0986.
Regarding CACTGGGC, the “PBM E-score” value turned out to be -0.304.
Regarding TGTTGCAA, the “PBM E-score” value was found to be 0.131.
For GCGTAAAC, the “PBM E-score” value is 0.281.
In the case of GGGGCGGA, the “PBM E-score” value was -0.338.
Then AGCGTATC, with -0.0128.
On to GAGAGCCA, for which the “PBM E-score” value is -0.118.
CGTTTTGC: the “PBM E-score” value is 0.177.
Then AAGTATGG, with 0.023; and ACCACGGG, with -0.243.
CCGCTGAG: the “PBM E-score” value was -0.29.
Then GGTAACAC, with 0.0477.
Then GGTCATTA, with 0.232; and AGCATCCA, with -0.238.
Then GACACGCC, with 0.0381; and GGAAGCTA, with -0.135; and CACTATAG, with -0.00316.
CACGTCCC: the “PBM E-score” value was 0.00358.
GTCGAGAA: the “PBM E-score” value was determined as 0.107.
Then ACACTACG, with 0.368.
Then CCACACTC, with 0.00961; and AGTACGTC, with 0.435.
For CGATGGAA, the “PBM E-score” value was 0.106.
ATCCACGC: the “PBM E-score” value is -0.0735.
Turning to CTACGGAA, the “PBM E-score” value stood at 0.157.
The result for CGGCATAC reads -0.00615.
The result for AGCACATA reads 0.0436; that for GCAAACGA, 0.136; that for GCAGAACC, -0.16.
The result for TGACGAAA reads 0.463; that for CCAAAACG, 0.171.
For TATTACGA, the “PBM E-score” value stood at 0.414.
Then GCCGAGAC, with -0.218; and TAGCGCGA, with -0.0664.
For the sequence GTACGCAA, the “PBM E-score” value amounted to 0.399.
Regarding CTTGCGGA, the “PBM E-score” value was -0.261.
Regarding AGAGCGAT, the “PBM E-score” value is -0.16.
The result for AGAGGTAG reads -0.178; that for ACAGGAGT, -0.0316; that for AGTCATAG, -0.0111.
The result for CGTAATTC reads 0.435; that for GTTCGTAA, 0.355.
The result for AGCCAATG reads -0.049.
For the sequence ACGTTACG, the “PBM E-score” value was found to be 0.428.
Take CTTAGGTC: the “PBM E-score” value was found to be 0.0974.
Then ACCCGTAA, with -0.00679; and CTACATCA, with 0.375.
Then ACGTACAG, with 0.415; and ACGAGACG, with 0.126.
For CCGACTGA, the “PBM E-score” value is -0.162.
The result for GTTGCACA reads 0.0444.
AGGGCCAG: the “PBM E-score” value was -0.407.
Then ACACGTGT, with 0.407; and CAGCGAGG, with -0.233; and CTGTACCC, with -0.24.
The result for AAGTATTG reads 0.15; that for ACGCAACC, 0.379; that for ACGTGGCA, 0.297.
Take ACACGGAG: the “PBM E-score” value was -0.13.
With AACTACGT, the “PBM E-score” value was found to be 0.455.
In the case of AATAAGCT, the “PBM E-score” value is 0.0887.
Then AAGACTGT, with -0.142; and GCGTTTTA, with 0.125; and GCCAGCAA, with -0.205.
Regarding TCGCGTCA, the “PBM E-score” value was found to be 0.408.
As for AGTAGGAA, the “PBM E-score” value amounted to -0.0265.
Then ACCGTACG, with 0.145.
Take CGTATTTA: the “PBM E-score” value worked out at 0.419.
As for ACGTCGAT, the “PBM E-score” value was determined as 0.432.
The result for CACGCACG reads 0.204; that for CTACGCAC, 0.315.
Then ACGTTCGG, with 0.0529.
As for ATTGCGTA, the “PBM E-score” value amounted to 0.472.
The result for ATATTACC reads 0.251; that for CTGGCGCC, -0.181; that for ACGTTAGG, 0.244.
Then AACACGAA, with 0.187.
